Source: PubChem
Shown are actives, neighbours in structure and some others; about 21% of the full set was active somewhere.
CYP2C9 activ = human CYP2C9 activators, primary screen, biochemical, luminescence; 1.4% of 96,000 active; recombinant CYP2C9, luciferin-H conversion; active compounds read high; factor 1 = untreated enzyme, 0 = blocked; activation factor at 5 µM; AID 1024, 2008; Cytochrome P450 2C9 (Homo sapiens), P11712;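 active = activation factor of 2 or more for CYP2C9 at a 5 µM dose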;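 note: 0 = sulfaphenazole-blocked wells and 1 = vehicle-only wells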
Target sequence (P11712 whole entry, looked up): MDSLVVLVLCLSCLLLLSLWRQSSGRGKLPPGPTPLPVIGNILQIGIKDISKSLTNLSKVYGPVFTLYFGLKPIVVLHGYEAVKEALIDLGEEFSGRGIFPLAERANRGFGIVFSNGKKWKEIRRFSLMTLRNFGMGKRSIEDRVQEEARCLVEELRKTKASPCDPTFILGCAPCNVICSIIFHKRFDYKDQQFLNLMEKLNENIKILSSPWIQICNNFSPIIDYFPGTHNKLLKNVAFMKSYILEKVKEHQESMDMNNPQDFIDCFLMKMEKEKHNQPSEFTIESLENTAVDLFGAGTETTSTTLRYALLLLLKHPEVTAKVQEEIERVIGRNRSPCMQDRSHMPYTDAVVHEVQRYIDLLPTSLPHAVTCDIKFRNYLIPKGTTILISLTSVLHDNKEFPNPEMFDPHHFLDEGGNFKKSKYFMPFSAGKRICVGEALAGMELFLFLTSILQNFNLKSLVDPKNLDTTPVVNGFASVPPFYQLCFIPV
MRP1 act = H69AR viability gain despite doxorubicin, primary screen, MRP-1 activator project, H69AR cells, CellTiter-Glo; viability rescue; viability increase, % at 10 µM; 0.61% of 140,000 active;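 active = viability gain under doxorubicin at or above a set limit, the compound median plus 3 SD, cut at about 4.7% in these data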;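 note: MRP-1 overexpressing cells given doxorubicin 25 µM after compound pretreatment; 18-22 h compound pretreatment then 72 h with doxorubicin before readout; 0% = doxorubicin-only wells and 100% = vehicle-treated cells without doxorubicin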
MRP reversal = reversal of MRP1-mediated doxorubicin resistance, primary screen, H69AR cells, doxorubicin co-treatment; H69AR cells + 2 uM doxorubicin, CellTiter-Glo, 72 h; differential viability (reversal), % at 10 µM; 0.04% of 85,000 active; AID 602, 2007;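 active = viability drop by adding the cancer drug above about 55%, with treated viability meeting a 40% cutoff, limit read from the data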;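 note: viability without doxorubicin minus viability with 2 µM doxorubicin for each compound; larger differential means the compound sensitizes cells more to doxorubicin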
CYP2C19 inhib = blockers of cytochrome P450 2C19 activity – biochemical, luminescence, ADME assay, primary screen; P33261; CYP2C19 Supersomes, luciferin-H EGE luminescence, 30 min; inhibition, % at 5 µM; 21% of 96,000 active; AID 778, 2007;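 active = CYP2C19 inhibition above a set limit at 5 µM in the primary screen, cut at about 50% in these data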;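 note: plate controls were negative control wells for no effect and 2.5 mM tranylcypromine positive control for full effect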
CYP2C9 inh = blockers of cytochrome P450 2C9 activity – biochemical, luminescence, ADME assay, primary screen | inhibition, % at 5 µM | CYP2C9 Supersomes, luciferin-H conversion | 20% of 96,000 active | P11712;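 active = blocking of liver enzyme CYP2C9 beyond about 50% at 5 µM, limit read from the data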
CYP2C19 activ = human CYP2C19 activators, primary screen, biochemical, luminescence | Cytochrome P450 2C19 (Homo sapiens), P33261 | recombinant CYP2C19, luciferin-H EGE luminescence; active compounds read high; 0 = fully inhibited enzyme, 1 = untreated enzyme | activation factor at 5 µM | 96,000 tested, under 10 active;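 active = activation factor of at least 2 at 5 µM in the primary screen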;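 note: 0 = wells with 2.5 mM tranylcypromine and 1 = vehicle-only wells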
Starred values were filed as active, the others as inactive; . = not tested or not shown.

SMILES	CYP2C9 activ	MRP1 act	MRP reversal	CYP2C19 inhib	CYP2C9 inh	CYP2C19 activ
COc1cc2c(cc1O)CCN(C(=O)c1ccco1)C2C (stereo not drawn)	0.5	-2.0	3.7	65.3*	46.7	0.3
CCCn1cc(SCC(=O)Nc2ccc3c(c2)OCO3)c2ccccc21	0.2	-2.1	-0.9	74.3*	76.7*	0.3
CCCn1c(Sc2nnnn2-c2ccccc2)n[nH]c1=O	0.8	-3.1	-6.0	12.6	17.0	0.9
COC(=O)c1ccc2c(c1)C(C)(C)C(/C=C/c1ccccc1O)=[N+]2C	0.4	-6.5	.	41.8	58.6*	0.6
O=c1cc2c(nn1Cc1c(Cl)cccc1Cl)-c1ccccc1CC2	0.5	-0.2	7.4	36.0	50.3*	0.6
N#Cc1c(-c2ccc(Cl)cc2Cl)nc2n(c1=O)CCS2	0.4	-0.2	13.7	92.6*	61.8*	0.1
O=C(CN1C(=O)c2ccccc2S1(=O)=O)c1ccccc1	0.8	-2.1	0.3	19.0	23.2	0.8
CCOC(=O)c1c(C)[nH]c(C(=O)CSc2nnnn2-c2ccccc2)c1C	1.1	1.3	-4.1	9.8	-7.5	0.9
COc1ccc2cc3cc(C(=O)NC(C)C)oc3nc2c1	0.9	-0.8	17.2	20.6	11.7	0.8
N#Cc1c(Cl)c(Cl)c2nnc(-c3ccc(Br)cc3)n2c1Cl	0.1	-2.7	.	39.4	93.7*	0.6
Cc1ccc(C(=O)NC(NC(=O)c2ccc(C)cc2)c2cccc([N+](=O)[O-])c2)cc1	.	-0.2	.	.	.	.
Cc1ccc(-c2nnn(CC(=O)N(CC(=O)NCc3ccccc3)c3cccc(C)c3C)n2)o1	0.2	-1.6	17.0	41.4	78.5*	0.6
Cc1ccc2[nH]c3c(c2c1)CN(C(=O)CN1CCN(c2ccccn2)CC1)CC3	0.8	-4.6	-14.2	11.1	20.9	0.9
CCCCCCOC(=O)Sc1nc2ccccc2o1	0.3	0.4	-15.4	51.8*	65.1*	0.5
O=C(c1cnn2c(C(F)F)cc(C3CC3)nc12)N1CCCC1	1.3	-0.4	1.1	9.0	-25.2	0.9
Cc1nc2cc(NC(=O)COc3ccc(C#N)cc3)ccc2n1-c1ccccc1	0.6	2.0	11.3	23.2	38.1	0.8
CCCOC(=O)C1[C@H]2C(=O)N(CC3CCCO3)C[C@]23C=C[C@H]1O3 (stereo partly drawn)	1	-1.0	-12.2	-8.9	-4.2	1.1
CCC(C)(C)NC(=O)CN(C(=O)CCC(=O)Nc1ccccn1)c1ccc(F)c(Cl)c1	0.3	-2.0	9.8	84.9*	74.9*	0.2
O=C(NCc1ccc(F)cc1)C(c1ccncc1)N(C(=O)c1csnn1)C1CC1 (stereo not drawn)	0.8	-3.1	-11.2	53.5*	18.8	0.5
Cc1nc2cc(-c3ccccc3)nn2c(C)c1CCC(=O)NCc1ccco1	0.5	-1.7	-38.5	55.6*	52.0*	0.4
CCOC(=O)c1c(C)[nH]c(C)c1C(=O)CSc1nnc(-c2ccc(OC(F)F)cc2)o1	0.7	-3.4	7.7	19.4	33.4	0.8
COCCNC(=O)CN(C(=O)CCC(=O)Nc1cc(C)on1)c1cccc(C)c1C	0.6	0.2	-6.5	56.6*	41.3	0.4
CCOC(=O)c1c(NC(=O)CSc2nc3cc(Cl)ccc3s2)sc(C(C)=O)c1C	.	-1.7	.	.	.	.
COc1cc(C2N(c3ccccc3)CCN2c2ccccc2)cc(OC)c1OC	0.6	-1.2	13.3	75.0*	41.0	0.3
O=C(CN1C(=O)COc2ccccc21)NCCC1=CCCCC1	0.8	-1.1	3.8	80.7*	15.7	0.2
CCn1c(C)cc(/C=C2\NC(=O)N(CC(=O)Nc3cccc(C)c3)C2=O)c1C	0.6	-0.8	.	13.1	39.9	0.9
CCN(CC)S(=O)(=O)c1cccc(-c2cn3cc(C)ccc3n2)c1	0.3	-0.9	-15.3	60.8*	67.1*	0.4
COc1ccc(/C=N\NC(=O)c2ccc(=O)[nH]n2)cc1O	.	-1.0	.	.	.	.
CN(CC(=O)Nc1ccc2c(c1)OCCO2)S(=O)(=O)c1ccc(Br)s1	0.4	-0.6	3.9	67.7*	64.5*	0.3
Cc1noc(C)c1S(=O)(=O)N1CCCC(C(=O)NCc2ccccn2)C1 (stereo not drawn)	1	-0.8	.	-1.3	-0.4	1
